The source of these data is PubChem BioAssay (EPA / NIEHS).

One may read the AC50 as the concentration giving half of the maximal activity seen.

Where “and” joins values, the source holds several entries; their conditions need not be identical. Equal entries are not always repeated. Results filed as inconclusive are left out. A structure can be active in one record and inactive in another. Calls of active or inactive are those of the source. How the source made its calls, unless noted: active means hit-call score of the fitted dose curve at least 0.9, where 1 is the maximum; inactive means score below 0.9.

Read-out in experiment [1]: Interleukin-8 (IL8), CXCL8 (gene 3576)
The experiment can be described thus: BSK_SAg_IL8: BioMAP Diversity Plus: SAg Assay for Interleukin-8 (IL8) Biomarker Activity (AID 2283094). As to conditions: primary human HUVEC with PBMC; actives raise or lower the signal. The method in brief:
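Human umbilical vein endothelial cells co-cultured with peripheral blood mononuclear cells; IL-8 measured by ELISA 24 h after chemical dosing. Bidirectional concentration-response fitting used DMSO as negative control and activity baseline.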

The nature of experiment [2]: BSK_SAg_Proliferation: Cell Proliferation Assessment in the BioMAP Diversity Plus: SAg Assay (AID 2283095).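 Further: relative cell number as total protein by SRB absorbance in sub-confluent culture.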 The conditions noted are these: primary human HUVEC with PBMC. The procedure, abridged: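 Human umbilical vein endothelial cells co-cultured with peripheral blood mononuclear cells; total protein measured by sulforhodamine B staining (0.1% SRB after 10% TCA fixation), absorbance at 560 nm, at 96 h. Bidirectional fit against DMSO baseline.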

Experiment [3] is described as follows: BSK_SAg_SRB: Viability Assessment in the BioMAP Diversity Plus: SAg Assay (AID 2283096).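 Further: cells read one day after compound addition; hits may be either gain or loss of signal compared with DMSO.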 The conditions noted are these: primary human HUVEC with PBMC. The method in brief: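 Total protein by sulforhodamine B staining, 24 h after dosing, in HUVEC–PBMC co-culture; DMSO-referenced bidirectional fitting.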
Experiment [4] can be described thus: BSK_SAg_PBMCCytotoxicity: PBMC Cytotoxicity Assessment in the BioMAP Diversity Plus: SAg Assay (AID 2283093).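 Further: PBMC viability measured as Alamar Blue reduction fluorescence at 546/580 nm; fitted both ways against DMSO so a hit may be loss or gain of signal.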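 On AC50: PBMC superantigen activated with SEB plus TSST-1 one hour after compound addition.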 As to conditions: primary human HUVEC with PBMC. The procedure, abridged:
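Compound added to 75,000 PBMC/well for 1 h; SEB and TSST-1 then added at 20 ng/mL final each; 90 h incubation; Alamar Blue 6 h; read 546/580 nm ex/em. Activity fitted bidirectionally relative to DMSO baseline.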

The target in experiment [5] is human CYP2B6, CYP2B6 (gene 1555) (UniProt P20813). The experiment can be described thus: NVS_ADME_hCYP2B6: NovaScreen (NVS) CYP450-related Enzyme Activity (ADME) Assay for human CYP2B6 (AID 2283101; active means hit-call score of the fitted dose curve at least 0.9, where 1 is the maximum). The procedure, abridged:
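Recombinant human CYP2B6 with fluorogenic substrate, read by fluorescence intensity 1 h after dosing. Primary screen in duplicate at 10 uM, actives followed in concentration series; signal loss relative to acetonitrile control.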

For experiment [6], the target named is human CYP1A2, CYP1A2 (gene 1544) (UniProt P05177). The experiment can be described thus: NVS_ADME_hCYP1A2: NovaScreen (NVS) CYP450-related Enzyme Activity (ADME) Assay for human CYP1A2 (AID 2283102; active means hit-call score of the fitted dose curve at least 0.9, where 1 is the maximum;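 on AC50: fluorescence from turnover of a fluorogenic substrate by recombinant insect-cell CYP1A2; potency for inhibition since loss of fluorescence marks reduced CYP1A2 activity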). The procedure, abridged: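 rec. hCYP1A2 (insect cells), cell-free; fluorogenic substrate; 0.5 h; FI read. Baseline = acetonitrile; signal loss = inhibition. 10 uM duplicate primary → conc. series for actives.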

In experiment [7] the target is human CYP2A6, CYP2A6 (gene 1548) (UniProt P11509). The experiment can be described thus: NVS_ADME_hCYP2A6: NovaScreen (NVS) CYP450-related Enzyme Activity (ADME) Assay for human CYP2A6 (AID 2283099; active means hit-call score of the fitted dose curve at least 0.9, where 1 is the maximum). The protocol: NVS_ADME_hCYP2A6 is a biochemical, single-readout assay that uses extracted gene-proteins from insect cells in a cell-free assay. Measurements were taken 0.5 hour after chemical dosing in a 96-well plate.NVS_ADME_hCYP2A6 is one of one assay component(s) measured or calculated from the NVS_ADME_hCYP2A6 assay. It is designed to make measurements of enzyme activity, a form of enzyme reporter, as detected with fluorescence intensity signals by Fluorescence technology.Data from the assay component NVS_ADME_hCYP2A6 was analyzed into 1 assay endpoint. This assay endpoint, NVS_ADME_hCYP2A6, was analyzed in the positive analysis fitting direction relative to Acetonitrile as the negative control and baseline of activity. Using a type of enzyme reporter, loss-of-signal activity can be used to understand changes in the enzymatic activity as they relate to the gene CYP2A6. Furthermore, this assay endpoint can be referred to as a primary readout, because this assay has produced multiple assay endpoints where this one serves a enzymatic activity function. To generalize the intended target to other relatable targets, this assay endpoint is annotated to the cyp intended target family, where the subfamily is xenobiotic metabolism.
Binding assays used specific radioligands (tritiated, iodinated) with non-radioactive competitive displacement ligands in agonist or antagonist protocols (as indicated) and various reference compounds and inhibitors to titrate specific binding to receptors and transporters. Most enzyme assays (CYPs, kinases, phosphatases, proteases, HDACs) used recombinant protein and specific substrates (fluorescence mostly, some colorimetric and radioactive) and inhibitors, followed by a biochemical separation of substrate and product. All assays for the biochemical HTS were initially run in duplicate at a single concentration (10 uM for CYP450 assays and 25 uM for all others). Assay-chemical combinations meeting a pre-defined threshold (e.g., 30% inhibition and other criteria defined below) were then run in singleton concentration-response format with maximum concentration of 20 uM for CYPs and 50 uM for all others. Each assay was run with positive and negative controls, and concurrent controls on every plate. The follow-up (secondary) screen tested active chemical-pairs in concentration series, as well as a few additional assays not tested in the primary screen, some selected negative inactives, and several cases re-run in the concentration series for confirmatory purposes.

For experiment [8], the target named is Cytochrome P450 2C18 (Homo sapiens) (UniProt P33260). The experiment can be described thus: NVS_ADME_hCYP2C18: NovaScreen (NVS) CYP450-related Enzyme Activity (ADME) Assay for human CYP2C18 (AID 2283103). The procedure, abridged: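 Cell-free recombinant human CYP2C18 with fluorogenic substrate; fluorescence intensity read 0.5 h after dosing. Single-point screen at 10 uM in duplicate, then concentration-response up to 20 uM; loss of signal fitted against acetonitrile baseline.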

In experiment [9] the target is human CYP1A1, CYP1A1 (gene 1543) (UniProt P04798). The experiment can be described thus: NVS_ADME_hCYP1A1: NovaScreen (NVS) CYP450-related Enzyme Activity (ADME) Assay for human CYP1A1 (AID 2283100; active means hit-call score of the fitted dose curve at least 0.9, where 1 is the maximum). The method in brief: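 Recombinant hCYP1A1 + fluorogenic substrate, cell-free; 1 h; fluorescence read. Single-point 10 uM (duplicate) → concentration series, max 20 uM. Acetonitrile negative control.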
Chain of human CYP1A1, CYP1A1 (gene 1543) (P04798 whole entry, looked up): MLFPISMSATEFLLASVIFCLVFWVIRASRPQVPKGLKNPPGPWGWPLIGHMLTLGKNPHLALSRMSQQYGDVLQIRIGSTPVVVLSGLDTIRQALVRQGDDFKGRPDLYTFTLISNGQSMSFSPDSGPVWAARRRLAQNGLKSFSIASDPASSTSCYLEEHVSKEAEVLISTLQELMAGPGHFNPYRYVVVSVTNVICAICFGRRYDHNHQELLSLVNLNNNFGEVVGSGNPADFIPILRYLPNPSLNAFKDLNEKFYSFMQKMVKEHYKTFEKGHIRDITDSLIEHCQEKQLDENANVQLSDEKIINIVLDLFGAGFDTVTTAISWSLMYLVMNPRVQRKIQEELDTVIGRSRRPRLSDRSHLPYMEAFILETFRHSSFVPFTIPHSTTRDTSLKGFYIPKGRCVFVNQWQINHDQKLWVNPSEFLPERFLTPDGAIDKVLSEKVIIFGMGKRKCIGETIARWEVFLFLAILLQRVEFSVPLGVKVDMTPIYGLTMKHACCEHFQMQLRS

Chain of human CYP2B6, CYP2B6 (gene 1555) (P20813 whole entry, looked up): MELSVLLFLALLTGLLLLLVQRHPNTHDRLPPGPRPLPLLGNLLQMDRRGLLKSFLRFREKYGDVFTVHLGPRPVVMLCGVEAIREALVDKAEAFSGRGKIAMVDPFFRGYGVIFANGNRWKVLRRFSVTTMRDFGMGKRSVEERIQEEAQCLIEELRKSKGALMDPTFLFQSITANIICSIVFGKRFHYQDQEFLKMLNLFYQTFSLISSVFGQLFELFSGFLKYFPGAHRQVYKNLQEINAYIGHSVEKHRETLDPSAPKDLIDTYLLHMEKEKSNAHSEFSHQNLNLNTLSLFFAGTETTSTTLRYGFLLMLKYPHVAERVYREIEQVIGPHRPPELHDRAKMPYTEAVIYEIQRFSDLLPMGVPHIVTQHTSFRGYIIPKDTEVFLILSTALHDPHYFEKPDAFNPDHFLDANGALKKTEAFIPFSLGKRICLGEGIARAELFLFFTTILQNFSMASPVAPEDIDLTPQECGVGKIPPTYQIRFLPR
Chain of human CYP2A6, CYP2A6 (gene 1548) (P11509 whole entry, looked up): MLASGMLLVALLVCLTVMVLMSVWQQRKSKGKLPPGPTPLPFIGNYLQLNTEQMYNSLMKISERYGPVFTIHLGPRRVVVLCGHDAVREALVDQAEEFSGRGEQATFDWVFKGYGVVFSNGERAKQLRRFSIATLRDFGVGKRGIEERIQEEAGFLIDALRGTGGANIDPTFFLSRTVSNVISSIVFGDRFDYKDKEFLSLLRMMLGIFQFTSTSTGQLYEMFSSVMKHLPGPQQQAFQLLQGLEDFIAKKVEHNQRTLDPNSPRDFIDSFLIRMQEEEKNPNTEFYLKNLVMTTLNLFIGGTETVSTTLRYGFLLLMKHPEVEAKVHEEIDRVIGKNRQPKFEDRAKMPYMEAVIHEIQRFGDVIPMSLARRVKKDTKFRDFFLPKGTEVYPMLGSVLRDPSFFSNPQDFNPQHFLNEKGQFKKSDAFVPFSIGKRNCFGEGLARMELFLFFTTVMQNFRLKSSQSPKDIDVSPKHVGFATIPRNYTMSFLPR
Chain of human CYP1A2, CYP1A2 (gene 1544) (P05177 whole entry, looked up): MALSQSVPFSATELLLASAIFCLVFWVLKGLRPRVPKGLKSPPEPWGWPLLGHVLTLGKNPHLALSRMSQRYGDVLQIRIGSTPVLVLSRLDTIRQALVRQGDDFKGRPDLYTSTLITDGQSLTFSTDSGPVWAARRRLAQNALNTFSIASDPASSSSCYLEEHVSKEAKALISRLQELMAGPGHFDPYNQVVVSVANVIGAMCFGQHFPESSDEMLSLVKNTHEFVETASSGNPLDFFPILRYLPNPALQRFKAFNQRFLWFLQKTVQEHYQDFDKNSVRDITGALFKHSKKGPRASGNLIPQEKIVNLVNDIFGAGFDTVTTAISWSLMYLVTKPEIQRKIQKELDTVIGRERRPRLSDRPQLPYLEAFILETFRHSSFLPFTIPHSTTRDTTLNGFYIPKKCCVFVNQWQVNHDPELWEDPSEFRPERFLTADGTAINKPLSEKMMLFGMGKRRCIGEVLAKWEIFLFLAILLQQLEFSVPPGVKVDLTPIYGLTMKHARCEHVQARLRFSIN
Chain of Cytochrome P450 2C18 (Homo sapiens) (P33260 whole entry, looked up): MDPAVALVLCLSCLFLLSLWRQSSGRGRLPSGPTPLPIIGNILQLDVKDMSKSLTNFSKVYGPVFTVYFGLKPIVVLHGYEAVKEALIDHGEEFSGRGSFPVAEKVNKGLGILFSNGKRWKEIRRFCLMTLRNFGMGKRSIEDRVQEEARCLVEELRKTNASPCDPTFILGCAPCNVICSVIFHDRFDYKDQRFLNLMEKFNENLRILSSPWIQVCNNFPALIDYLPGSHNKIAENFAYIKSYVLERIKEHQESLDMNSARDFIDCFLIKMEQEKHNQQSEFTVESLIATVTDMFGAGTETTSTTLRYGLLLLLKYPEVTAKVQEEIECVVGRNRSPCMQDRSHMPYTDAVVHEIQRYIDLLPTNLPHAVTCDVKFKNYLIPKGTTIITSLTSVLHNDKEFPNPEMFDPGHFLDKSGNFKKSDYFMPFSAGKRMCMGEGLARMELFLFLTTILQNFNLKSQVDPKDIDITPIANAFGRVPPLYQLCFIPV

As to `O=C(O)C(F)(F)C(F)(F)C(F)(F)C(F)(F)C(F)(F)C(F)(F)C(F)(F)C(F)(F)C(F)(F)C(F)(F)F`, the AC50 in experiment [1] is 26.8 µM (active); in [2] it was 32.8 µM (active); in experiment [3], 29.4 µM (active). The result in [1], in [2] and in experiment [3] was inactive.
Regarding `COC(=O)Cc1ccccc1`, the outcome in [4], in experiment [1], in experiment [2] and in experiment [3] was inactive.
Regarding `COc1cc(OC)nc(NC(=O)NS(=O)(=O)c2ncccc2C(=O)N(C)C)n1`, the outcome in [4], in [1], in experiment [2] and in [3] was inactive.
As for `CCSC(C)CC1CC(=O)C(C(CC)=NOC/C=C/Cl)=C(O)C1` (stereo not given), the outcome in experiment [4], in experiment [1], in experiment [2] and in experiment [3] was inactive.
Regarding `C[C@@H]1C[C@@H]([C@H](O)CC2CC(=O)NC(=O)C2)C(=O)[C@@H](C)C1`, the AC50 in experiment [4] is 4.6 µM (active); in [1], 1.4 µM (active); in [2], 3.82 µM (active); in experiment [3], 7.07 µM (active).
`O=S(=O)(c1ccc(Cl)cc1)c1ccc(Cl)cc1`: the result in experiment [4], in experiment [1], in [2] and in experiment [3] was inactive. Further, the concentration at half-maximal activity (AC50) in [5] is 2.89 µM (active).
For `CCOP(=S)(OCC)Oc1ccc(S(C)=O)cc1` (stereo not given), the outcome in experiment [4], in experiment [1], in experiment [2] and in experiment [3] was inactive.
In the case of `CCOC(=O)/C=C(C)/C=C/C[C@@H](C)CCCC(C)C`, the AC50 was 20 µM (active) in experiment [1], 31.5 µM (active) in experiment [2] and 33.1 µM (active) in [3].
`Oc1ccc(-c2ccccc2)cc1`: the outcome in experiment [1], in experiment [2] and in experiment [3] was inactive.
On to `Cn1sc(Cl)cc1=O`, for which the results for the AC50 in experiment [4], in experiment [1] and in experiment [2] were 16.9 µM (active), 20 µM (active) and 6.46 µM (active), respectively. In addition, the result in experiment [3] and in experiment [6] was inactive.
For `CCCCCCCCc1ccc(O)cc1`, the AC50 in experiment [4] is 29 µM (active); in [1] it was 32.2 µM (active); in experiment [2], 19.3 µM (active); in experiment [3] it was 38.2 µM (active). Besides, in [7], the call was inactive.
For the molecule `CC(C)(c1ccccc1)c1ccc(O)c(C(C)(C)c2ccccc2)c1`, the concentration at half-maximal activity (AC50) in [4] was 8.97 µM (active); in experiment [1], 11.4 µM (active); in [2] it was 6 µM (active); in [3], 13 µM (active).
As for `O=Cc1cccc(Oc2ccccc2)c1`, the outcome in [4], in experiment [1], in [2] and in [3] was inactive.
As to `NC(=S)Nc1ccccc1`, the outcome in experiment [4], in [1], in experiment [2] and in experiment [3] was inactive.
As for `CC(C)CCCCCCOC(=O)c1ccccc1C(=O)OCCCCCCC(C)C`, the result in [4], in experiment [1] and in [2] was inactive. Besides, the AC50 in experiment [3] was 0.206 µM (active).
With `COP(=S)(OC)Oc1ccc(S(=O)(=O)N(C)C)cc1`, the result in [1], in experiment [2] and in experiment [3] was inactive.
Regarding `ClC(Cl)=C(Cl)C(Cl)=C(Cl)Cl`, the values for the AC50 in experiment [4] and in [2] were 33.1 µM (active) and 31.7 µM (active), respectively. In addition, the outcome in experiment [1] and in [3] was inactive.
`O=[N+]([O-])c1ccc2c3c(cccc13)CC2`: the result in experiment [4], in experiment [1], in experiment [2] and in experiment [3] was inactive.
In the case of `Nc1ccc(-c2ccc(N)c(Cl)c2)cc1Cl`, the result in experiment [4], in experiment [1] and in experiment [2] was inactive. Besides, the AC50 in [3] was 8.93 µM (active).
Take `Oc1c(I)cc(I)cc1I`: the outcome in experiment [4] was inactive. Moreover, the AC50 in experiment [1] was 34.3 µM (active); in experiment [2], 31.9 µM (active); in experiment [3], 20 µM (active).
For the molecule `O=C1C2(Cl)C3(Cl)C4(Cl)C(Cl)(Cl)C5(Cl)C3(Cl)C1(Cl)C5(Cl)C24Cl` (stereo not given), the AC50 in [4] is 5.7 µM (active); in experiment [1], 26.2 µM (active); in experiment [2], 4.64 µM (active); in experiment [3], 6.17 µM (active); in [5], 2.02 µM (active) and 4.09 µM (active) and 1.02 µM (active); in experiment [8], 0.519 µM (active).
With `Nc1cccc2ccccc12`, the result in experiment [4], in experiment [1], in experiment [2] and in experiment [3] was inactive.
For the molecule `CCOP(=S)(OCC)SCSP(=S)(OCC)OCC`, the outcome in [4], in experiment [1], in experiment [3], in [5] and in [6] was inactive. The AC50 in [2] was 20 µM (active).
Regarding `CC(=O)C(Cl)C(=O)N(C)C` (stereo not given), the concentration at half-maximal activity (AC50) in experiment [4] is 7.81 µM (active); in [1], 14.1 µM (active); in experiment [2], 20 µM (active). The outcome in experiment [3] was inactive.
For `CCN1CCC2(CC1)COc1cc3c(cc12)N(C(=O)c1ccc(-c2ccc(-c4nnc(C)o4)cc2C)cc1)CC3`, the AC50 in experiment [1] is 12.3 µM (active); in experiment [2] it was 6.95 µM (active); in experiment [3], 12.7 µM (active).
Regarding `COc1cc(-c2ccc(N)c(OC)c2)ccc1N`, the AC50 in experiment [1] is 7.64 µM (active); in experiment [2], 11.8 µM (active); in [9], 3.13 µM (active) and 3.48 µM (active); in [5] it was 6.76 µM (active) and 3.92 µM (active); in [6], 1.27 µM (active). The outcome in experiment [1], in experiment [2], in experiment [3], in [7] and in experiment [6] was inactive.
As for `CCOP(=S)(OCC)Oc1nc(Cl)c(Cl)cc1Cl`, the AC50 in experiment [4] was 34.3 µM (active); in experiment [1], 20 µM (active); in experiment [2], 34.4 µM (active). The result in experiment [3] was inactive.
Turning to `O=[N+]([O-])c1ccc(O)c([N+](=O)[O-])c1`, the result in experiment [4], in [1], in experiment [2], in experiment [3] and in [7] was inactive.
On to `C=CC(=O)OCCCCCC(C)C`, for which the outcome in [1], in experiment [2] and in experiment [3] was inactive.
`CC1(C)Cc2cccc(O)c2O1`: the result in experiment [4], in experiment [1], in experiment [2] and in [3] was inactive.
For the molecule `CC12CC1(C)C(=O)N(c1cc(Cl)cc(Cl)c1)C2=O` (stereo not given), the result in experiment [4], in [1], in experiment [2] and in [3] was inactive.
